ER stress death – ER stress cell death inhibition. CSM14.1 thapsigargin ER stress survival, ATP luminescence. hit rate 0.33% among 48,000. relative survival (cellular ATP), % at 15 µg/mL (by protocol);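 active means survival measured by cellular ATP above 50% at 15 µg/ml in the first screen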;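 further: cell death triggered by about 15 µM thapsigargin; ATP read 24 h after thapsigargin was added; plate controls were thapsigargin with DMSO for no effect and DMSO without thapsigargin for full effect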
Numbers without * were called inactive. Shown is part of a subset that was picked to be rich in hits.

For CCn1c2c(c3cc(Cl)ccc31)CCC/C2=N\O the results were ER stress death 5.3.
COc1cc(/C=C2/SC(=S)N(CC(=O)O)C2=O)ccc1OCc1ccc(Cl)cc1Cl was read as ER stress death 7.4.
For CC(C)(C)NC(=O)c1cc(NC(=O)c2cccs2)cc(NC(=O)c2cccs2)c1 the results were ER stress death 3.6.
Screening COc1cc(/C=C2/SC(=S)N(C)C2=O)ccc1OCc1cccc2ccccc12 returned ER stress death 8.4.
For COc1ccccc1C(NC(=O)Cc1ccccc1)c1ccc2cccnc2c1O (centres undefined) the results were ER stress death 13.3.
CSc1ccc(C2Nc3ccccc3NC3=C2C(=O)CC(C)(C)C3)cc1 (centres undefined) was read as ER stress death 11.2.
For COc1ccc(C2CC(=O)C3=C(C2)Nc2ccccc2NC3c2cccc3ccccc23)cc1OC (centres undefined) the results were ER stress death -0.6.
Screening CCOc1ccc(NC(=O)/C=C\C(=O)O)cc1 returned ER stress death -10.0.
Screening COc1ccccc1CC(=O)Nc1cc(C)ccn1 returned ER stress death 7.1.
CCc1ccc2oc(-c3cccc(NC(=O)c4ccccc4I)c3)nc2c1 was read as ER stress death 6.1.
`CCCCOc1ccc(C2Nc3ccccc3NC3=C2C(=O)CC(C)(C)C3)cc1` (centres undefined) gave ER stress death -3.0.
`CC(=O)c1cccc(N2C(=O)C3C4C=CC(C4=C(C)C)C3C2=O)c1` (centres undefined) gave ER stress death 0.8.
Cc1ccccc1OCCOc1ccc(/C=C2/C(=N)N3N=C(C(C)C)SC3=NC2=O)cc1 was read as ER stress death 3.7.
For COc1ccc(C2CC(=O)C3=C(C2)Nc2ccccc2NC3c2ccc([N+](=O)[O-])cc2)cc1OC (centres undefined) the results were ER stress death -1.9.
O=C1C=C(NCCc2c[nH]c3ccccc23)CC(c2ccccc2)C1 (centres undefined) was read as ER stress death 53.5*.
CCC(=O)N1c2ccccc2NC2=C(C(=O)CC(c3ccc(OC)cc3)C2)C1c1ccccc1 (centres undefined) was read as ER stress death -1.3.
Screening CC(C)(C)NC(=O)c1cc(NC(=O)Cc2ccccc2)cc(NC(=O)Cc2ccccc2)c1 returned ER stress death 73.0*.
Screening O=C(CC(Nc1ccc2ncccc2c1)c1ccccc1)c1ccccc1 (centres undefined) returned ER stress death 1.7.
`COc1cccc(C(=O)N2CCN(Cc3ccccc3[N+](=O)[O-])CC2)c1OC` gave ER stress death 4.8.
For O=C(N/N=C/c1cc(Cl)cc(Br)c1O)c1ccccc1[N+](=O)[O-] the results were ER stress death 10.9.
`O=C(/C=C(\O)c1ccccc1)C(=O)Nc1ccc(C(=O)O)cc1` gave ER stress death -8.1.
Screening Cc1cc(Cl)ccc1NC(=O)c1ccc(Cl)cc1 returned ER stress death 15.8.
COc1ccc(Br)cc1CN1CCN(C(=O)c2ccc(-c3ccccc3)cc2)CC1 was read as ER stress death 98.3*.
`COC(=O)c1ccc(C2Nc3ccccc3NC3=C2C(=O)CC(C)(C)C3)cc1` (centres undefined) gave ER stress death 6.7.
`CCC(C)NC(=O)c1ccc(CN(c2ccc(C)c(C)c2)S(C)(=O)=O)cc1` (centres undefined) gave ER stress death -0.5.
Cc1nnc(C)n1/N=C/c1ccc(Cl)c([N+](=O)[O-])c1 was read as ER stress death -4.8.
`COc1ccc(C2CC(=O)C3=C(C2)Nc2ccccc2NC3c2ccccc2C)cc1OC` (centres undefined) gave ER stress death 10.7.
Screening CC1CCc2c(sc(NC(=O)Nc3cccc(Cl)c3)c2C#N)C1 (centres undefined) returned ER stress death 4.4.
For COc1ccc(C2/C(=C(/O)c3ccccc3)C(=O)C(=O)N2CC2CCCO2)cc1OC (centres undefined) the results were ER stress death 6.4.
`COc1ccc(C2CC(=O)C3=C(C2)Nc2ccccc2NC3c2ccc(Cl)c(Cl)c2)cc1OC` (centres undefined) gave ER stress death 12.2.
For Cc1ccc(OCC(=O)Nc2nccs2)c(C)c1 the results were ER stress death -8.0.
CCn1c2ccccc2c2cc(CN3CCN(C(=O)c4ccc(OC)c(OC)c4)CC3)ccc21 was read as ER stress death 121.9*.
`O=C(NNC(=S)Nc1ccccc1)c1cc(-c2ccccc2)nc2ccccc12` gave ER stress death -1.7.
Screening COc1ccc(C(=O)Nc2nc(C34CC5CC(CC(C5)C3)C4)cs2)cc1 returned ER stress death 8.5.
Screening COc1ccc(C2CC(=O)C3=C(C2)Nc2ccccc2NC3c2ccccc2OC)cc1 (centres undefined) returned ER stress death 3.1.
CCc1cc(C)cc(OCCOc2ccc(C=C3C(=O)NC(=S)NC3=O)cc2)c1 was read as ER stress death -0.9.
Screening O=C1CC(c2ccccc2)CC2=C1C(c1cccnc1)N(C(=O)c1ccccc1)c1ccccc1N2 (centres undefined) returned ER stress death 78.9*.
`COC(=O)c1cccc(NC(=O)CCOc2ccccc2)c1` gave ER stress death 9.7.
Screening COc1ccc(C(C)=O)cc1N1C(=O)C2C3C=CC(C3=C(c3ccccc3)c3ccccc3)C2C1=O (centres undefined) returned ER stress death 77.2*.
Screening CC(C)CCNC1=CC(=O)CC(c2ccccc2)C1 (centres undefined) returned ER stress death -0.7.
`O=C(Nc1cccc(Cl)c1Cl)c1ccc(CN2CCc3ccccc3C2)cc1` gave ER stress death 0.8.
O=C(Nc1cccc2ccccc12)C1OC2OC3(CCCCC3)OC2C2OC3(CCCCC3)OC12 (centres undefined) was read as ER stress death 114.7*.
CC1(C)CC(C(CCNCc2ccccc2)c2ccccc2)CCO1 (centres undefined) was read as ER stress death -3.0.
O=[N+]([O-])c1cc(Br)ccc1C1CC1 was read as ER stress death 4.7.
For COC(=O)c1cc(C(=O)NC2CCCCCC2)cc([N+](=O)[O-])c1 the results were ER stress death 3.0.
`CCC(=O)N1c2ccccc2NC2=C(C(=O)CC(c3ccccc3)C2)C1c1cccc(Br)c1` (centres undefined) gave ER stress death 1.3.
COc1cccc(N(CC(=O)N2CCOCC2)S(=O)(=O)c2ccccc2)c1 was read as ER stress death 6.8.
COc1cc(OC)cc(C(=O)N2CCN(Cc3ccccc3C(F)(F)F)CC2)c1 was read as ER stress death 72.9*.
Screening CCOC(=O)C1CCN(S(=O)(=O)c2cc(Cl)ccc2Cl)CC1 returned ER stress death 9.6.
Screening O=C(c1ccc(Cl)cc1)N1CCN(c2cccc(Cl)c2)CC1 returned ER stress death -3.9.
Screening COc1ccc2ccccc2c1/C=N/NC(=O)c1cccc(Cl)c1 returned ER stress death 7.4.
COc1ccc(C2CC(=O)C3=C(C2)Nc2ccccc2NC3c2ccc(C)cc2)cc1 (centres undefined) was read as ER stress death -3.1.
`CCOc1cc(C2Nc3ccccc3NC3=C2C(=O)CC(c2ccccc2)C3)cc(Br)c1O` (centres undefined) gave ER stress death 35.0.
For O=C(c1cc([N+](=O)[O-])ccc1F)N1CCN(c2cc(N3CCCCC3)c(F)cc2[N+](=O)[O-])CC1 the results were ER stress death -2.7.
For COc1ccc(C2CC(C(F)(F)F)n3ncc(C(=O)N(C)Cc4ccccc4)c3N2)cc1OC (centres undefined) the results were ER stress death 82.0*.
For COc1ccc(NC(=O)c2c(C)c(-c3ccc(C)cc3)nc3ccccc23)c(OC)c1 the results were ER stress death 67.9*.
